# For some of these results: Potency and affinity values are given separately.
# Assays:
# Parameters in all cases: scale not given: direction of the effect not stated beside the values
# [1] = biological target: Protein translocase subunit SecA (Escherichia coli (strain K12)) (UniProt P10408); assay: Assay to Identify E. coli SecA ATPase Inhibitors; type: functional; conditions: 30 µM
# [2] = biological target: T1, Ubiquitin-activating enzyme e1, putative (Leishmania donovani (strain BPK282A1)) (UniProt E9BSI1); assay: Leishmania donovani Ubiquitin Activating Enzyme (LdE1); type: functional; conditions: 30 µM
# T1 sequence (whole entry): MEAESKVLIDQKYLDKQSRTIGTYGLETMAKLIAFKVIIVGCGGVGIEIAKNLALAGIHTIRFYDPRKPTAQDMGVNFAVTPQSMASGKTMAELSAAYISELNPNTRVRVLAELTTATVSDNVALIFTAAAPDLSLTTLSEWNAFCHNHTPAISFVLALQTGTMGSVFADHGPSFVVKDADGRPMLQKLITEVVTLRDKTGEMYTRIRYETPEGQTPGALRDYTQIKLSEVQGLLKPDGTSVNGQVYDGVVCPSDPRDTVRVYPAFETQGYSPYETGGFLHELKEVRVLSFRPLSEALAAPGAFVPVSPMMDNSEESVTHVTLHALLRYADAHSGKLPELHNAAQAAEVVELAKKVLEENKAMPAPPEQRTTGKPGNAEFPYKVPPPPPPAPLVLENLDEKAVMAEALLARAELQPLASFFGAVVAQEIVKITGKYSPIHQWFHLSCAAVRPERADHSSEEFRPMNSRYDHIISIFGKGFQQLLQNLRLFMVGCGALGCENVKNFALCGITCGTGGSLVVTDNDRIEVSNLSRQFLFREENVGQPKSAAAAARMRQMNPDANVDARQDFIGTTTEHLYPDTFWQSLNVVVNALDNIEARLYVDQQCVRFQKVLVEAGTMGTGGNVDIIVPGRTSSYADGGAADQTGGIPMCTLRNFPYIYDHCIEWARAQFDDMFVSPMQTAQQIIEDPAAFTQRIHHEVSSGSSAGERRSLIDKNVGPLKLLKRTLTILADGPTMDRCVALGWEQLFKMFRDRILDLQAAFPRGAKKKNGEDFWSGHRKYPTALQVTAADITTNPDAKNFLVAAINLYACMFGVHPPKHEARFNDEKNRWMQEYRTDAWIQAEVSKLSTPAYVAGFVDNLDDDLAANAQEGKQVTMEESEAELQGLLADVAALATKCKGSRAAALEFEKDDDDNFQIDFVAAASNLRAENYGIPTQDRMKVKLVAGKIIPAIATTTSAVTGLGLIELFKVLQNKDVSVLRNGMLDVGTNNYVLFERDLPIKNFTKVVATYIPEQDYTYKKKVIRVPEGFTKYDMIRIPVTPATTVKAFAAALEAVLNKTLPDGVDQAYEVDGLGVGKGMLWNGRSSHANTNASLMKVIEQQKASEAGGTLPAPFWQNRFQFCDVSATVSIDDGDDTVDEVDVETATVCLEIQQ
# [3] = biological target: AMP-activated protein kinase, AMPK (Homo sapiens) (UniProt P54646+O43741+P54619+Q9UGJ0+Q9Y478+Q13131+Q9UGI9); assay: AMP-dependent Kinase enzyme assay. An in vitro enzyme assay that detects ADP turnover that is directly proportional to AMPK activity. This uses naive AMPK that is activated during the assay with MK-8722; type: functional; conditions: 30 µM
# [4] = biological target: Sialic acid-binding Ig-like lectin 9 (Homo sapiens) (UniProt Q9Y336); assay: Hs-Siglec9 ALPHAscreen SOP 20170721; conditions: 10 µM
# Trypanosoma cruzi = assay: Trypanosoma cruzi phosphomannomutase and mannose-1-phosphate guanylyltransferase assay; type: functional; conditions: 10 µM
# [5] = biological target: T2, Arginase-2, mitochondrial (Homo sapiens) (UniProt P78540); assay: in vitro enzyme assay to detect the production of urea directly proportional to the activity of Arginase II; type: functional; conditions: 33.3 µM; further: in the data most compounds retested in dose-response had high values
# T2 sequence (whole entry): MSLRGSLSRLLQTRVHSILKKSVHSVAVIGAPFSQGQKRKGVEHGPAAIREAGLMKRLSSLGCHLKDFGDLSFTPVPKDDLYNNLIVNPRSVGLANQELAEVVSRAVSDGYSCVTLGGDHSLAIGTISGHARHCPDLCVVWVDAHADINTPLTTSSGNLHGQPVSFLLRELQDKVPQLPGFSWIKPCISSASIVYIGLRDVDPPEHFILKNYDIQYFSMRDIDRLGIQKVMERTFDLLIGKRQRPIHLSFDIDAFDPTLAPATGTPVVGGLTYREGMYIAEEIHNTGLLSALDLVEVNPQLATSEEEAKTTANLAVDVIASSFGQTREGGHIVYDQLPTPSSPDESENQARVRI
# [6] = biological target: T3, Proteasome subunit beta (Trypanosoma cruzi) (UniProt O96673); assay: Trypanosoma cruzi proteasome chymotrypsin-like activity (TcProtChymo) assay.; further: in the data most compounds retested in dose-response had high values; type: functional; conditions: 9.37 µM
# T3 sequence (whole entry): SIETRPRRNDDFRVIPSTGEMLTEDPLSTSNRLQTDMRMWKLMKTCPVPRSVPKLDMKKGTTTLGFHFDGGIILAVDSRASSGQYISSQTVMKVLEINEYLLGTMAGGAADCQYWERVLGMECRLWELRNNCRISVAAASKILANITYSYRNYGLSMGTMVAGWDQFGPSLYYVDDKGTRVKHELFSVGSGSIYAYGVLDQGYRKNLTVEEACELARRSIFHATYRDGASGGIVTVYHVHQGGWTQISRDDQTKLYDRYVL
# Homo sapiens = species on record: Homo sapiens; assay: To identify inhibition of the IFN signalling (Jak-Stat) pathway via expression of an eGFP reporter gene under the control of an IFN-stimulated response element (ISRE) containing MxA promoter.; type: functional; conditions: 30 µM
# [7] = biological target: T4, Tyrosyl-tRNA synthetase, putative (Trypanosoma cruzi (strain CL Brener)) (UniProt Q4DSP6); assay: Trypanosoma cruzi tyrosyl tRNA synthetase (TcYRS) _High Tyrosine SOP; type: functional; conditions: 30 µM; further: in the data most compounds retested in dose-response had high values
# T4 sequence (whole entry): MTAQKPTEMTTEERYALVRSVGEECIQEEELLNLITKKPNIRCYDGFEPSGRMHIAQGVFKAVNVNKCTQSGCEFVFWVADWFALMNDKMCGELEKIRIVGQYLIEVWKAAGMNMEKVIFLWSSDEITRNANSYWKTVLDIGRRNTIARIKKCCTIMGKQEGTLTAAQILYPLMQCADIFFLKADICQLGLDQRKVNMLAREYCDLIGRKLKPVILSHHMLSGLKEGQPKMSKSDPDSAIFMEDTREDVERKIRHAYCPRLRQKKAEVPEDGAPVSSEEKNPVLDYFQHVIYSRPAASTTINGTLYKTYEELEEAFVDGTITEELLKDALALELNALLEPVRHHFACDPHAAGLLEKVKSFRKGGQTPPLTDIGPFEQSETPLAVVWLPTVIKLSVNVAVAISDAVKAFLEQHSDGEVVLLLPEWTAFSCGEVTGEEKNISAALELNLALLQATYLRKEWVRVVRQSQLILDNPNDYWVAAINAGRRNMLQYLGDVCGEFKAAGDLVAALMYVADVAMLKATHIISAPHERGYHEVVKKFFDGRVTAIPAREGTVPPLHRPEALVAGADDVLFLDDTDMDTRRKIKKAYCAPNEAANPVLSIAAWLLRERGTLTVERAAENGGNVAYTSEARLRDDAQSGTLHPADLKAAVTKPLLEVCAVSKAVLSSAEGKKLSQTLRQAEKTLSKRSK
# [8] = biological target: T4, Tyrosyl-tRNA synthetase, putative (Trypanosoma cruzi (strain CL Brener)); assay: Trypanosoma cruzi tyrosyl tRNA synthetase (TcYRS) SOP; type: functional; conditions: 30 µM
# [9] = biological target: Chromo domain-containing protein 1 (Saccharomyces cerevisiae (strain ATCC 204508 / S288c) (Baker's yeast)) (UniProt P32657); assay: ScCHD-1 Enzyme Inhibition Assay; type: functional; conditions: 30 µM; further: in the data most compounds retested in dose-response had high values
# Chain of Chromo domain-containing protein 1 (Saccharomyces cerevisiae (strain ATCC 204508 / S288c) (Baker's yeast)) (P32657 whole entry, the tested form may be a part): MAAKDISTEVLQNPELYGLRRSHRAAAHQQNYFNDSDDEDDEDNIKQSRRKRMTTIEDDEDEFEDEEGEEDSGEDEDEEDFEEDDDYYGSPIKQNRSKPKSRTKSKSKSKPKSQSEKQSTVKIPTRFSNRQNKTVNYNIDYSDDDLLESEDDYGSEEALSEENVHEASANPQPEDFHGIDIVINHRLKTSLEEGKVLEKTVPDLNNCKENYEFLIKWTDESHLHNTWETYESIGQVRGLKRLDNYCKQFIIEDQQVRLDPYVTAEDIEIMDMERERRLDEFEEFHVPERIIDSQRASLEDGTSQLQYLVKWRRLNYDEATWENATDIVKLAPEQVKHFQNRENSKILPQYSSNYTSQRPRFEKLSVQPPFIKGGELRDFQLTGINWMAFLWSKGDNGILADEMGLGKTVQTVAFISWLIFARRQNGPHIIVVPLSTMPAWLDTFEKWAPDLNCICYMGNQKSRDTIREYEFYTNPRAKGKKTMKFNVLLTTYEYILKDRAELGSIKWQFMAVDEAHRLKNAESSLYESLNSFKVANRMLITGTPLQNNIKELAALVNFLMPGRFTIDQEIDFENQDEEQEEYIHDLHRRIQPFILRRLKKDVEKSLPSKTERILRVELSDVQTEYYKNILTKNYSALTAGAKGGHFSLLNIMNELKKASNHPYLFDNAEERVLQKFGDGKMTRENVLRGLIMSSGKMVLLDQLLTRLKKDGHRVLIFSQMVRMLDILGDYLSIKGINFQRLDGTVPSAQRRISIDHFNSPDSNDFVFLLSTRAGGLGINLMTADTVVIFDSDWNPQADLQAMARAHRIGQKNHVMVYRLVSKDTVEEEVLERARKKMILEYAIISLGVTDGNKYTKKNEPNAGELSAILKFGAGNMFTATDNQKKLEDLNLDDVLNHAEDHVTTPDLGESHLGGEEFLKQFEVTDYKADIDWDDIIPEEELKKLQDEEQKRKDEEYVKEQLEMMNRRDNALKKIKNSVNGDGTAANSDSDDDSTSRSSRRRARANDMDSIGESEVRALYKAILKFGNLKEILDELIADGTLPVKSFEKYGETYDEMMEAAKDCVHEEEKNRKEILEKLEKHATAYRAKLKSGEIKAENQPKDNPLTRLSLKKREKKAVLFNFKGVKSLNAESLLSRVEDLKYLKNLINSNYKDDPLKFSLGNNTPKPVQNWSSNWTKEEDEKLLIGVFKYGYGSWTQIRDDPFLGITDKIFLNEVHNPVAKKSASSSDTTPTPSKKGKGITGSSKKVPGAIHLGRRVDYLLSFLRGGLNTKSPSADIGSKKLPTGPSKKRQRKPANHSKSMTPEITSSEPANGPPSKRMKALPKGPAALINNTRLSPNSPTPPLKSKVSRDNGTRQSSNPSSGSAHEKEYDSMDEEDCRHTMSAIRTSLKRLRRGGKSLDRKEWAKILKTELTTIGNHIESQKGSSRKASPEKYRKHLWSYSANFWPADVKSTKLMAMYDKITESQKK
# Chain of Sialic acid-binding Ig-like lectin 9 (Homo sapiens) (Q9Y336 whole entry): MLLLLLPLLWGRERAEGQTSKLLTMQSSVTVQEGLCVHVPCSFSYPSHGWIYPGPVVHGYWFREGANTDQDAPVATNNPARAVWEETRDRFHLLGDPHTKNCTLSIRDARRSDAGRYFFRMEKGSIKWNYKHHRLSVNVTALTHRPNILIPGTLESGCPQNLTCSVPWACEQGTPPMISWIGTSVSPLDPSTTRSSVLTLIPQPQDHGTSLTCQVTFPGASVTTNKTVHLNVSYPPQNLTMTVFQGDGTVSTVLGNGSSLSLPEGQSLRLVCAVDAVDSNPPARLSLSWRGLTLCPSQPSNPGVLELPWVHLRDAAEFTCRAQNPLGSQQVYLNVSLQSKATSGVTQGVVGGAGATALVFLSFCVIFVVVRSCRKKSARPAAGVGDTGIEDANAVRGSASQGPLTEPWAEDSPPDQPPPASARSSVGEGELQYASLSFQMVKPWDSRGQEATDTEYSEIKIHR
# Chain of Protein translocase subunit SecA (Escherichia coli (strain K12)) (P10408 whole entry): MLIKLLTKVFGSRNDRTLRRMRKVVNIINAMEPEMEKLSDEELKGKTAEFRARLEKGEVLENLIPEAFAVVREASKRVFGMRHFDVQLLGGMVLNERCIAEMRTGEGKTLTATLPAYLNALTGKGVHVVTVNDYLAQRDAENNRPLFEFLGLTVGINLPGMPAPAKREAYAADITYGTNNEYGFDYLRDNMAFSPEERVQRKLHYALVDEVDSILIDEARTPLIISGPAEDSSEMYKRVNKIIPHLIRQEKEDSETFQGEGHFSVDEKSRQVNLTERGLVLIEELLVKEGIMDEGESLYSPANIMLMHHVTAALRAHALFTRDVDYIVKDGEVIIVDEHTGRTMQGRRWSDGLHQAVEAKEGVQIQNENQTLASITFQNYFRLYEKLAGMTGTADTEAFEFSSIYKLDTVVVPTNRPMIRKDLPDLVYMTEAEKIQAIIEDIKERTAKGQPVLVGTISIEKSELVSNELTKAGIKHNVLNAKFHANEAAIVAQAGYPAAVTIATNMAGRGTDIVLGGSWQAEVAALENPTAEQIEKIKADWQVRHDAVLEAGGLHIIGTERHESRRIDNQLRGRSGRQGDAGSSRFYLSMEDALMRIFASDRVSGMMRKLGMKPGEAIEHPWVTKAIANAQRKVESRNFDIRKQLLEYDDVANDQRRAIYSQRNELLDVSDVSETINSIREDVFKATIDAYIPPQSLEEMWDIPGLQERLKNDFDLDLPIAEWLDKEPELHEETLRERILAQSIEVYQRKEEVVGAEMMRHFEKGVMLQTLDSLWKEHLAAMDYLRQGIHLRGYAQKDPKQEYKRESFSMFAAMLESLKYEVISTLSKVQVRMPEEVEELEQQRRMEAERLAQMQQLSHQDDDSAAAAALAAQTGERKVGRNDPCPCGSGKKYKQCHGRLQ
Compound,Percent Effect [1] [%],Percent Effect [2] [%],Percent Effect [3] [%],Percent Effect [4] [%],Percent Effect (Trypanosoma cruzi) [%],Percent Effect [5] [%],Percent Effect [6] [%],Percent Effect (Homo sapiens) [%],Percent Effect [7] [%],Percent Effect [8] [%],Percent Effect [9] [%]
O=C(CCNc1ncccn1)NCCc1ccn(-c2ccccc2)n1,-3.96,21.5,-1.83,-7.45,4.82,0.215,15.4,-2.32,6.25,20.2,-24.6
OCc1ccc(Cl)c(NCc2cccnc2)c1,-4.1,0,-0.207,-4.73,-1.85,2.37,2.01,-2.65,0,-5.2,-6.29
CCOCCCC(=O)NCc1cn2cc(Br)ccc2n1,-1.32,7.89,1.23,-4.68,-1.66,0,24.1,-9.79,6.38,15.6,-2.98
CN1CCCC(CNC(=O)N2CCN(Cc3ccon3)CC2)C1 (stereo unspecified),-5.29,2.67,-3.4,1.23,3.02,-1.04,1.74,5.23,4.92,8.64,-5.38
Cc1cc(C)n(C2CN(CC(O)c3ccc(F)cc3)C2)n1 (stereo unspecified),-2.64,-15.6,-6.46,8.34,0.936,-5.34,12.3,4.19,6.8,12.2,-6.46
CCc1ncncc1C(=O)NCCN1CCC(C)CC1,-1.34,-4.17,-7.77,0.13,5.54,-2.21,4.21,-30.7,1.05,0,-2.04
CCN1CC(C(=O)NC(C)(C)CNC(=O)OC(C)(C)C)CC1=O (stereo unspecified),-5.66,8.11,-1.21,20.7,-1.66,4.22,7.47,-16.6,4.3,8.64,-4.86
CN(C)S(=O)(=O)N1CCCC1CC(=O)c1cccs1 (stereo unspecified),2.35,2.7,-3.98,2.64,1.74,11.9,-0.862,16.6,-2.65,4.88,-1.64
O=C(CSc1nc2c(cnn2CCO)c(=O)[nH]1)N1CCCCCC1,1.99,8.22,-8.26,4.22,-3.33,3.18,11.4,14.3,4.3,10,-2.48
COc1ccccc1CC1CCCN(CC(N)=O)C1 (stereo unspecified),-0.0936,7.79,0.0164,9.64,0.0979,2.32,-0.889,-0.966,2.86,9.41,-6.07
Cc1ccc(CS(=O)(=O)N2CC[C@H]3[C@H]2CCN3C)cc1,1.22,13.7,-1.19,9.36,6.35,-0.399,14.5,-5.72,6.25,16.1,-5.83

# — ChEMBL document CHEMBL3988442, “University of Dundee, Small-Polar-MMV Screening Library” (2021)
